# Laboratory results published in publication PMC11006913.
# How the values were obtained:
# Assay in all cases: PBM; 200 nM protein, PBS
# Settings in all cases: dsDNA, one strand shown
# HESX1 [1] = target: HESX1 (Homo sapiens, UniProt Q9UBX0 95-180, R165K)
# HESX1 [2] = target: HESX1 (Homo sapiens, UniProt Q9UBX0 95-180)
# HESX1 [3] = target: HESX1 (Homo sapiens, UniProt Q9UBX0 95-180, R109Q)
# HESX1 [4] = target: HESX1 (Homo sapiens, UniProt Q9UBX0 95-180, P111T)
# HESX1 [5] = target: HESX1 (Homo sapiens, UniProt Q9UBX0 95-180, F115L)
# Chain of HESX1 (Homo sapiens, UniProt Q9UBX0 95-180, F115L) (Q9UBX0 95-180 F115L): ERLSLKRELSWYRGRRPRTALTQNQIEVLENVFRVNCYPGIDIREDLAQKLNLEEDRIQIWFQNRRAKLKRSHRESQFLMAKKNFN
# PRRX1 [6] = target: PRRX1 (Homo sapiens, UniProt P54821 80-166, F113S)
# Chain of PRRX1 (Homo sapiens, UniProt P54821 80-166, F113S) (P54821 80-166 F113S): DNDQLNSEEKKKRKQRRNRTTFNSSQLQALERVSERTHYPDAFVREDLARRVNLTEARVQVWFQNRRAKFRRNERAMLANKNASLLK
# MSX2 [7] = target: MSX2 (Homo sapiens, UniProt P35548 130-214, R199I)
# Chain of MSX2 (Homo sapiens, UniProt P35548 130-214, R199I) (P35548 130-214 R199I): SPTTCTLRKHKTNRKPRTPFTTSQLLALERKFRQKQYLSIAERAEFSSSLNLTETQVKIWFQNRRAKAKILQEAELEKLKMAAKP
# MSX2 [8] = target: MSX2 (Homo sapiens, UniProt P35548 130-214)
# Chain of MSX2 (Homo sapiens, UniProt P35548 130-214) (P35548 130-214): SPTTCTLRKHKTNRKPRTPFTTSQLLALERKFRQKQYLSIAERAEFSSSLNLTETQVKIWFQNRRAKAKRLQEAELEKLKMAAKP
# PROP1 [9] = target: PROP1 (Homo sapiens, UniProt O75360 56-141, R99H)
# Chain of PROP1 (Homo sapiens, UniProt O75360 56-141, R99H) (O75360 56-141 R99H): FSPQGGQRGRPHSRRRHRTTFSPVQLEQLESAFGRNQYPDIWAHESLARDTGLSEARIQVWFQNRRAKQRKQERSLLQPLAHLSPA
# ALX3 = ALX3 (Homo sapiens, UniProt O95076 139-225, L168Q)
# Chain of ALX3 (O95076 139-225 L168Q): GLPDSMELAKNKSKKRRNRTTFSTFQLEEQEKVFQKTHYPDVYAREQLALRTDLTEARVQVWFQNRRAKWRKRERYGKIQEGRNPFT
# MSX2 [10] = target: MSX2 (Homo sapiens, UniProt P35548 130-214, F161Y)
# Chain of MSX2 (Homo sapiens, UniProt P35548 130-214, F161Y) (P35548 130-214 F161Y): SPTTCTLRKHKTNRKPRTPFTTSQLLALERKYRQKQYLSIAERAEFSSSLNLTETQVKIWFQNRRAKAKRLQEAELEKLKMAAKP
# PRRX1 [11] = target: PRRX1 (Homo sapiens, UniProt P54821 80-166)
# Chain of PRRX1 (Homo sapiens, UniProt P54821 80-166) (P54821 80-166): as the sequence (P54821 80-166 F113S) above, with S34F counted along it
# ALX1 [12] = target: ALX1 (Homo sapiens, UniProt Q15699 118-204, L144V)
# Chain of ALX1 (Homo sapiens, UniProt Q15699 118-204, L144V) (Q15699 118-204 L144V): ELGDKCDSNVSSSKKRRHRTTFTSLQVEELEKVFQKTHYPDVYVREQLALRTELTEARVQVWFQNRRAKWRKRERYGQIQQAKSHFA
# ALX1 [13] = target: ALX1 (Homo sapiens, UniProt Q15699 118-204, L144R)
# Chain of ALX1 (Homo sapiens, UniProt Q15699 118-204, L144R) (Q15699 118-204 L144R): as the sequence (Q15699 118-204 L144V) above, with V27R counted along it
# ALX1 [14] = target: ALX1 (Homo sapiens, UniProt Q15699 118-204)
# Chain of ALX1 (Homo sapiens, UniProt Q15699 118-204) (Q15699 118-204): as the sequence (Q15699 118-204 L144V) above, with V27L counted along it
# ALX4 [15] = target: ALX4 (Homo sapiens, UniProt Q9H161 200-286)
# Chain of ALX4 (Homo sapiens, UniProt Q9H161 200-286) (Q9H161 200-286): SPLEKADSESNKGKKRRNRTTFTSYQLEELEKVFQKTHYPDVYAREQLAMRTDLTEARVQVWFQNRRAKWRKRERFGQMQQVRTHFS
# ALX4 [16] = target: ALX4 (Homo sapiens, UniProt Q9H161 200-286, Q225E)
# Chain of ALX4 (Homo sapiens, UniProt Q9H161 200-286, Q225E) (Q9H161 200-286 Q225E): as the sequence (Q9H161 200-286) above, with Q26E counted along it
# PROP1 [17] = target: PROP1 (Homo sapiens, UniProt O75360 56-141)
# Chain of PROP1 (Homo sapiens, UniProt O75360 56-141) (O75360 56-141): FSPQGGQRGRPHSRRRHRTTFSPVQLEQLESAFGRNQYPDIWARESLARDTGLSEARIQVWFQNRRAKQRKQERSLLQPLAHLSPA
# PROP1 [18] = target: PROP1 (Homo sapiens, UniProt O75360 56-141, F88S)
# Chain of PROP1 (Homo sapiens, UniProt O75360 56-141, F88S) (O75360 56-141 F88S): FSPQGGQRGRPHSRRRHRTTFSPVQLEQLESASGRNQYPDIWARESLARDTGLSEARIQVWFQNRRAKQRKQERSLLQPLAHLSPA
# Chain of HESX1 (Homo sapiens, UniProt Q9UBX0 95-180) (Q9UBX0 95-180): as the sequence (Q9UBX0 95-180 F115L) above, with L21F counted along it
# Chain of HESX1 (Homo sapiens, UniProt Q9UBX0 95-180, R165K) (Q9UBX0 95-180 R165K): as the sequence (Q9UBX0 95-180 F115L) above, with L21F, R71K counted along it
# Chain of HESX1 (Homo sapiens, UniProt Q9UBX0 95-180, R109Q) (Q9UBX0 95-180 R109Q): as the sequence (Q9UBX0 95-180 F115L) above, with R15Q, L21F counted along it
# Chain of HESX1 (Homo sapiens, UniProt Q9UBX0 95-180, P111T) (Q9UBX0 95-180 P111T): as the sequence (Q9UBX0 95-180 F115L) above, with P17T, L21F counted along it
sequence,measurement,setting,value
CGGGCCCG,binding signal,HESX1 [1],"6.56 upbm affinity estimate (log intensity, higher = more binding, comparable within an allelic series)"
same,binding signal,HESX1 [2],"6.74 upbm affinity estimate (log intensity, higher = more binding, comparable within an allelic series)"
same,binding signal,HESX1 [3],"6.76 upbm affinity estimate (log intensity, higher = more binding, comparable within an allelic series)"
same,binding signal,HESX1 [4],"6.72 upbm affinity estimate (log intensity, higher = more binding, comparable within an allelic series)"
same,binding signal,HESX1 [5],"6.55 upbm affinity estimate (log intensity, higher = more binding, comparable within an allelic series)"
GCCCCCCA,binding signal,HESX1 [1],"6.24 upbm affinity estimate (log intensity, higher = more binding, comparable within an allelic series)"
same,binding signal,HESX1 [2],"6.28 upbm affinity estimate (log intensity, higher = more binding, comparable within an allelic series)"
same,binding signal,HESX1 [3],"6.41 upbm affinity estimate (log intensity, higher = more binding, comparable within an allelic series)"
same,binding signal,HESX1 [4],"6.34 upbm affinity estimate (log intensity, higher = more binding, comparable within an allelic series)"
same,binding signal,HESX1 [5],"6.4 upbm affinity estimate (log intensity, higher = more binding, comparable within an allelic series)"
ACAATTAT,binding signal,HESX1 [1],"11.8 upbm affinity estimate (log intensity, higher = more binding, comparable within an allelic series)"
same,binding signal,PRRX1 [6],"11.2 upbm affinity estimate (log intensity, higher = more binding, comparable within an allelic series)"
same,binding signal,HESX1 [2],"12.1 upbm affinity estimate (log intensity, higher = more binding, comparable within an allelic series)"
same,binding signal,MSX2 [7],"12.6 upbm affinity estimate (log intensity, higher = more binding, comparable within an allelic series)"
same,binding signal,MSX2 [8],"13.8 upbm affinity estimate (log intensity, higher = more binding, comparable within an allelic series)"
same,binding signal,HESX1 [3],"8.44 upbm affinity estimate (log intensity, higher = more binding, comparable within an allelic series)"
same,binding signal,PROP1 [9],"10.8 upbm affinity estimate (log intensity, higher = more binding, comparable within an allelic series)"
same,binding signal,ALX3,"10.2 upbm affinity estimate (log intensity, higher = more binding, comparable within an allelic series)"
same,binding signal,HESX1 [4],"10.3 upbm affinity estimate (log intensity, higher = more binding, comparable within an allelic series)"
same,binding signal,MSX2 [10],"13.4 upbm affinity estimate (log intensity, higher = more binding, comparable within an allelic series)"
same,binding signal,HESX1 [5],"7.61 upbm affinity estimate (log intensity, higher = more binding, comparable within an allelic series)"
same,binding signal,PRRX1 [11],"13.2 upbm affinity estimate (log intensity, higher = more binding, comparable within an allelic series)"
GCCAGCCC,binding signal,HESX1 [1],"6.58 upbm affinity estimate (log intensity, higher = more binding, comparable within an allelic series)"
same,binding signal,HESX1 [2],"6.38 upbm affinity estimate (log intensity, higher = more binding, comparable within an allelic series)"
same,binding signal,ALX1 [12],"6.53 upbm affinity estimate (log intensity, higher = more binding, comparable within an allelic series)"
same,binding signal,ALX1 [13],"6.62 upbm affinity estimate (log intensity, higher = more binding, comparable within an allelic series)"
same,binding signal,HESX1 [3],"6.42 upbm affinity estimate (log intensity, higher = more binding, comparable within an allelic series)"
same,binding signal,HESX1 [4],"6.51 upbm affinity estimate (log intensity, higher = more binding, comparable within an allelic series)"
same,binding signal,HESX1 [5],"6.51 upbm affinity estimate (log intensity, higher = more binding, comparable within an allelic series)"
same,binding signal,ALX1 [14],"6.43 upbm affinity estimate (log intensity, higher = more binding, comparable within an allelic series)"
GTCCTGCA,binding signal,HESX1 [1],"6.29 upbm affinity estimate (log intensity, higher = more binding, comparable within an allelic series)"
same,binding signal,HESX1 [2],"6.29 upbm affinity estimate (log intensity, higher = more binding, comparable within an allelic series)"
same,binding signal,HESX1 [3],"6.46 upbm affinity estimate (log intensity, higher = more binding, comparable within an allelic series)"
same,binding signal,HESX1 [4],"6.46 upbm affinity estimate (log intensity, higher = more binding, comparable within an allelic series)"
same,binding signal,HESX1 [5],"6.53 upbm affinity estimate (log intensity, higher = more binding, comparable within an allelic series)"
AAGCTGGC,binding signal,HESX1 [1],"6.31 upbm affinity estimate (log intensity, higher = more binding, comparable within an allelic series)"
same,binding signal,HESX1 [2],"6.21 upbm affinity estimate (log intensity, higher = more binding, comparable within an allelic series)"
same,binding signal,HESX1 [3],"6.45 upbm affinity estimate (log intensity, higher = more binding, comparable within an allelic series)"
same,binding signal,HESX1 [4],"6.39 upbm affinity estimate (log intensity, higher = more binding, comparable within an allelic series)"
same,binding signal,HESX1 [5],"6.51 upbm affinity estimate (log intensity, higher = more binding, comparable within an allelic series)"
ATAATTGC,binding signal,HESX1 [1],"12.2 upbm affinity estimate (log intensity, higher = more binding, comparable within an allelic series)"
same,binding signal,ALX4 [15],"13.6 upbm affinity estimate (log intensity, higher = more binding, comparable within an allelic series)"
same,binding signal,PRRX1 [6],"11.1 upbm affinity estimate (log intensity, higher = more binding, comparable within an allelic series)"
same,binding signal,ALX4 [16],"12.7 upbm affinity estimate (log intensity, higher = more binding, comparable within an allelic series)"
same,binding signal,HESX1 [2],"12.4 upbm affinity estimate (log intensity, higher = more binding, comparable within an allelic series)"
same,binding signal,MSX2 [7],"12.9 upbm affinity estimate (log intensity, higher = more binding, comparable within an allelic series)"
same,binding signal,ALX1 [12],"11.4 upbm affinity estimate (log intensity, higher = more binding, comparable within an allelic series)"
same,binding signal,ALX1 [13],"11.1 upbm affinity estimate (log intensity, higher = more binding, comparable within an allelic series)"
same,binding signal,MSX2 [8],"14 upbm affinity estimate (log intensity, higher = more binding, comparable within an allelic series)"
same,binding signal,PROP1 [17],"11.1 upbm affinity estimate (log intensity, higher = more binding, comparable within an allelic series)"
same,binding signal,HESX1 [3],"8.36 upbm affinity estimate (log intensity, higher = more binding, comparable within an allelic series)"
same,binding signal,PROP1 [9],"10.9 upbm affinity estimate (log intensity, higher = more binding, comparable within an allelic series)"
same,binding signal,ALX3,"10.3 upbm affinity estimate (log intensity, higher = more binding, comparable within an allelic series)"
same,binding signal,HESX1 [4],"10.6 upbm affinity estimate (log intensity, higher = more binding, comparable within an allelic series)"
same,binding signal,PROP1 [18],"7.6 upbm affinity estimate (log intensity, higher = more binding, comparable within an allelic series)"
same,binding signal,MSX2 [10],"13.6 upbm affinity estimate (log intensity, higher = more binding, comparable within an allelic series)"
same,binding signal,HESX1 [5],"7.74 upbm affinity estimate (log intensity, higher = more binding, comparable within an allelic series)"
same,binding signal,PRRX1 [11],"13.2 upbm affinity estimate (log intensity, higher = more binding, comparable within an allelic series)"
CTGCATTA,binding signal,HESX1 [1],"7.23 upbm affinity estimate (log intensity, higher = more binding, comparable within an allelic series)"
same,binding signal,HESX1 [2],"7.34 upbm affinity estimate (log intensity, higher = more binding, comparable within an allelic series)"
same,binding signal,ALX1 [12],"8.85 upbm affinity estimate (log intensity, higher = more binding, comparable within an allelic series)"
same,binding signal,ALX1 [13],"8.64 upbm affinity estimate (log intensity, higher = more binding, comparable within an allelic series)"
same,binding signal,HESX1 [4],"7.12 upbm affinity estimate (log intensity, higher = more binding, comparable within an allelic series)"
same,binding signal,HESX1 [5],"6.71 upbm affinity estimate (log intensity, higher = more binding, comparable within an allelic series)"
same,binding signal,ALX1 [14],"9.15 upbm affinity estimate (log intensity, higher = more binding, comparable within an allelic series)"
GCAGGCGC,binding signal,HESX1 [1],"6.11 upbm affinity estimate (log intensity, higher = more binding, comparable within an allelic series)"
same,binding signal,HESX1 [2],"5.98 upbm affinity estimate (log intensity, higher = more binding, comparable within an allelic series)"
same,binding signal,ALX1 [12],"5.82 upbm affinity estimate (log intensity, higher = more binding, comparable within an allelic series)"
same,binding signal,ALX1 [13],"5.84 upbm affinity estimate (log intensity, higher = more binding, comparable within an allelic series)"
same,binding signal,HESX1 [3],"6.31 upbm affinity estimate (log intensity, higher = more binding, comparable within an allelic series)"
same,binding signal,HESX1 [4],"6.16 upbm affinity estimate (log intensity, higher = more binding, comparable within an allelic series)"
same,binding signal,HESX1 [5],"6.37 upbm affinity estimate (log intensity, higher = more binding, comparable within an allelic series)"
same,binding signal,ALX1 [14],"5.72 upbm affinity estimate (log intensity, higher = more binding, comparable within an allelic series)"
TCCCCCCA,binding signal,HESX1 [1],"6.55 upbm affinity estimate (log intensity, higher = more binding, comparable within an allelic series)"
same,binding signal,HESX1 [2],"6.5 upbm affinity estimate (log intensity, higher = more binding, comparable within an allelic series)"
same,binding signal,HESX1 [3],"6.55 upbm affinity estimate (log intensity, higher = more binding, comparable within an allelic series)"
same,binding signal,HESX1 [4],"6.52 upbm affinity estimate (log intensity, higher = more binding, comparable within an allelic series)"
same,binding signal,HESX1 [5],"6.55 upbm affinity estimate (log intensity, higher = more binding, comparable within an allelic series)"
AAATATTA,binding signal,HESX1 [1],"8.45 upbm affinity estimate (log intensity, higher = more binding, comparable within an allelic series)"
same,binding signal,HESX1 [2],"8.54 upbm affinity estimate (log intensity, higher = more binding, comparable within an allelic series)"
AGGGTATA,binding signal,HESX1 [1],"7.35 upbm affinity estimate (log intensity, higher = more binding, comparable within an allelic series)"
same,binding signal,HESX1 [2],"7.42 upbm affinity estimate (log intensity, higher = more binding, comparable within an allelic series)"
CGGCTAGC,binding signal,HESX1 [1],"6.5 upbm affinity estimate (log intensity, higher = more binding, comparable within an allelic series)"
same,binding signal,PRRX1 [6],"9.18 upbm affinity estimate (log intensity, higher = more binding, comparable within an allelic series)"
same,binding signal,HESX1 [2],"6.49 upbm affinity estimate (log intensity, higher = more binding, comparable within an allelic series)"
same,binding signal,HESX1 [3],"6.39 upbm affinity estimate (log intensity, higher = more binding, comparable within an allelic series)"
same,binding signal,HESX1 [4],"6.54 upbm affinity estimate (log intensity, higher = more binding, comparable within an allelic series)"
same,binding signal,HESX1 [5],"6.45 upbm affinity estimate (log intensity, higher = more binding, comparable within an allelic series)"
same,binding signal,PRRX1 [11],"9.46 upbm affinity estimate (log intensity, higher = more binding, comparable within an allelic series)"
ACCAAATA,binding signal,HESX1 [1],"7.74 upbm affinity estimate (log intensity, higher = more binding, comparable within an allelic series)"
same,binding signal,HESX1 [2],"7.83 upbm affinity estimate (log intensity, higher = more binding, comparable within an allelic series)"
same,binding signal,HESX1 [4],"7.46 upbm affinity estimate (log intensity, higher = more binding, comparable within an allelic series)"
CGCCTAGC,binding signal,HESX1 [1],"6.27 upbm affinity estimate (log intensity, higher = more binding, comparable within an allelic series)"
same,binding signal,PRRX1 [6],"9.26 upbm affinity estimate (log intensity, higher = more binding, comparable within an allelic series)"
same,binding signal,HESX1 [2],"6.37 upbm affinity estimate (log intensity, higher = more binding, comparable within an allelic series)"
same,binding signal,HESX1 [3],"6.4 upbm affinity estimate (log intensity, higher = more binding, comparable within an allelic series)"
same,binding signal,HESX1 [4],"6.38 upbm affinity estimate (log intensity, higher = more binding, comparable within an allelic series)"
same,binding signal,HESX1 [5],"6.57 upbm affinity estimate (log intensity, higher = more binding, comparable within an allelic series)"
same,binding signal,PRRX1 [11],"9.27 upbm affinity estimate (log intensity, higher = more binding, comparable within an allelic series)"
AGGTACCT,binding signal,HESX1 [1],"6.5 upbm affinity estimate (log intensity, higher = more binding, comparable within an allelic series)"
same,binding signal,ALX4 [15],"8.17 upbm affinity estimate (log intensity, higher = more binding, comparable within an allelic series)"
same,binding signal,ALX4 [16],"8.34 upbm affinity estimate (log intensity, higher = more binding, comparable within an allelic series)"
same,binding signal,HESX1 [2],"6.5 upbm affinity estimate (log intensity, higher = more binding, comparable within an allelic series)"
same,binding signal,HESX1 [3],"6.6 upbm affinity estimate (log intensity, higher = more binding, comparable within an allelic series)"
same,binding signal,HESX1 [4],"6.54 upbm affinity estimate (log intensity, higher = more binding, comparable within an allelic series)"
same,binding signal,HESX1 [5],"6.63 upbm affinity estimate (log intensity, higher = more binding, comparable within an allelic series)"
